Assay outcomes deposited in PubChem by National Center for Advancing Translational Sciences (NCATS).
Hits are enriched below; roughly 19% of the tested compounds scored in any of these assays.
DT40 TDP1 no CPT: qHTS for Inhibitors of human tyrosyl-DNA phosphodiesterase 1 (TDP1): qHTS in cells in absence of CPT; AID 686978, 2013; hit rate 15% among 420,000; Potency, µM (series often up to 46.2 µM), actives largely listed as inhibitors; DT40 Tdp1-/- hTDP1 cells, no CPT, ATP luminescence, 48 h; also: nearly all actives have a fitted effect of over 55% in size
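A cellular qHTS used chicken DT40 cells lacking endogenous Tdp1 but carrying stably transfected human TDP1. Compounds were applied without camptothecin, and cell growth kinetics were judged by ATP-dependent luminescence after ≥48 hr.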
TDP1 cell CPT: qHTS for Inhibitors of human tyrosyl-DNA phosphodiesterase 1 (TDP1): qHTS in cells in presence of CPT | chicken DT40 Tdp1-/-;hTDP1 cells + 20 nM CPT, ATP luminescence, 48 h | Potency, µM (highest dose often 46.2 µM), actives largely listed as inhibitors | hit rate 12% among 420,000; also: nearly all actives have a fitted effect of over 55% in size
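Chicken DT40 Tdp1-/- cells stably complemented with human TDP1 were seeded at 400 cells/well in medium containing 20 nM camptothecin, exposed to pin-transferred compounds, and grown at 37 °C for at least 48 hr. Viability was read as ATP luminescence.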
RORg inh: qHTS for inhibitors of ROR gamma transcriptional activity; Potency, µM (titrated, usually from 53.6 µM), usual class: inhibitors; AID 2551, 2010; Drosophila S2 Gal4-RORgamma UAS-luciferase reporter, 20 h; hit rate 5.4% among 310,000; Nuclear receptor ROR-gamma (Mus musculus), P51450; also: nearly all actives have a fitted effect of over 60% in size
Target sequence (P51450 whole entry, looked up, the tested form may be a part): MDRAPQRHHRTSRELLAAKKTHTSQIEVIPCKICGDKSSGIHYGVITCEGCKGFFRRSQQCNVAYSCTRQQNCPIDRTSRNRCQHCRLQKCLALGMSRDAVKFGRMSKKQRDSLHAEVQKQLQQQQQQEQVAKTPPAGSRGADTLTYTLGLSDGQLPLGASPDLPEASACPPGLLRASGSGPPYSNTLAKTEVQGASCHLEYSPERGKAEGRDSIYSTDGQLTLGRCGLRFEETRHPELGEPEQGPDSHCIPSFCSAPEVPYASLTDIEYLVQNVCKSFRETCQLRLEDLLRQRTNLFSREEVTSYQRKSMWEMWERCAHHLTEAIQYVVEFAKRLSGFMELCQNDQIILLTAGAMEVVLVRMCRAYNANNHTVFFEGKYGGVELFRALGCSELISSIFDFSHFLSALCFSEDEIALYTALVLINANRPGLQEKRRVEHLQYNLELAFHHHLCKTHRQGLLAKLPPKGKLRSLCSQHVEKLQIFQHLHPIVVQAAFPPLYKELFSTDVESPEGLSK
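Read-out: Photinus luciferase luminescence; inhibitors lower reporter signal. Insect Schneider cells with Gal4-ROR gamma fusion under metallothionein promoter, UAS reporter; 700 uM final copper sulfate induction, 20 hr, ambient temperature.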
TDP1 inh: qHTS Assay for Inhibitors of Tyrosyl-DNA Phosphodiesterase (TDP1). Tyrosyl-DNA phosphodiesterase 1 (Homo sapiens), Q9NUW8. recombinant TDP1, AlphaScreen DNA substrate cleavage. Potency, µM (titrated, usually from 130 µM), hits mostly inhibitors. hit rate 0.28% among 350,000. AID 485290, 2010; also: nearly all actives have a fitted effect of over 40% in size
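AlphaScreen read-out: signal falls as enzyme removes the 3' tyrosine-FITC from a 5'-biotinylated DNA oligo (15 nM, 5 min, RT). Enzyme was E. coli-made recombinant Tdp1 at 1 nM, exposed to compound for 15 min beforehand; beads 10 ug/ml, 10 min.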
Gal4-VP16 FLuc: VP16 counterscreen qHTS for inhibitors of ROR gamma transcriptional activity; Potency, µM (doses to about 53.6 µM), actives largely listed as inhibitors; hit rate 3.5% among 310,000; AID 2546, 2010; Drosophila S2 Gal4-VP16 UAS-luciferase, luminescence, 20 h;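 also: Gal4-VP16 expression switched on by copper sulfate through the metallothionein promoter; nearly all actives have a fitted effect of over 50% in size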
A number is an active result; [ ] = remark or other dose. Calls follow the shape of the dose curve; as a rule, active = well fitted curve in the direction sought with a large enough effect; inconclusive = small, poorly fitted or top-dose-only effect, or another doubt; inactive = no such curve, though single readings can be large; an effect the other way counts as inactive or inconclusive.

Results for Cc1ccc(Cc2c(C)nc3c(-c4ccccc4)c(C)[nH]n3c2=O)cc1 ?
DT40 TDP1 no CPT: 4.6µM; TDP1 cell CPT: 6.5µM; TDP1 inh: inactive

How did Clc1ccc(Nc2cc(-c3ccccc3)nc3ncnn23)cc1 do in these assays?
DT40 TDP1 no CPT: inactive; TDP1 cell CPT: inactive; RORg inh: inactive; TDP1 inh: inactive; Gal4-VP16 FLuc: inactive

How did CCOC(=O)/C(C#N)=C/Nc1cc(C(C)(C)C)sc1C(C)=O do in these assays?
DT40 TDP1 no CPT: inconclusive; TDP1 cell CPT: inactive; RORg inh: inactive; TDP1 inh: inactive; Gal4-VP16 FLuc: inactive

How did Cc1nc(NCc2ccccn2)c2ccccc2n1 do in these assays?
DT40 TDP1 no CPT: 10.3µM; TDP1 cell CPT: 13µM; RORg inh: inactive; TDP1 inh: inactive; Gal4-VP16 FLuc: inconclusive

What do the screens show for `COc1ccc(NC(=O)Cn2c(=O)oc3cc(S(=O)(=O)N4CCCC4)ccc32)cc1`?
DT40 TDP1 no CPT: inactive; TDP1 cell CPT: inactive; RORg inh: inactive; Gal4-VP16 FLuc: inactive

Results for O=C1c2cccc3c([N+](=O)[O-])ccc(c23)C(=O)N1c1nccs1 ?
DT40 TDP1 no CPT: 3.3µM; TDP1 cell CPT: 3.3µM; RORg inh: 5.6µM; TDP1 inh: inactive; Gal4-VP16 FLuc: 5µM

Results for CC(C)(C)/C(COc1ccccc1[N+](=O)[O-])=N/O ?
DT40 TDP1 no CPT: inactive; TDP1 cell CPT: inconclusive; RORg inh: inconclusive; TDP1 inh: inactive; Gal4-VP16 FLuc: inactive

What do the screens show for `O=C(Nc1ccc2nc(SCC(=O)N3CCCc4ccccc43)sc2c1)c1cccc(Cl)c1`?
DT40 TDP1 no CPT: 6.5µM; TDP1 cell CPT: 13µM; TDP1 inh: inactive

How did CCc1ccc(NC(=O)c2ccc(-c3ccccc3)s2)cc1 do in these assays?
DT40 TDP1 no CPT: inconclusive; TDP1 cell CPT: inactive; TDP1 inh: inactive

What do the screens show for `Cn1cc(S(=O)(=O)N2CCCCC2)cc1C(=O)NCc1ccc(Cl)cc1`?
DT40 TDP1 no CPT: inconclusive; TDP1 cell CPT: 18µM; TDP1 inh: inactive

How did COC(=O)c1ccc(CN(c2ccc(OC)cc2)S(=O)(=O)c2ccccc2)cc1 do in these assays?
DT40 TDP1 no CPT: 13µM; TDP1 cell CPT: inconclusive

How did Cc1ccc(C(=O)Nc2ccsc2C(=O)O)cc1 do in these assays?
DT40 TDP1 no CPT: 15µM; TDP1 cell CPT: inconclusive; RORg inh: 11µM; Gal4-VP16 FLuc: inconclusive

How did COc1ccc(C(=O)CC(=O)c2ccccc2)cc1 do in these assays?
DT40 TDP1 no CPT: inconclusive; TDP1 cell CPT: inactive

How did O=C(O)c1ccccc1-c1ccccc1C(=O)Nc1cccc(-c2nc3ccccc3o2)c1 do in these assays?
DT40 TDP1 no CPT: inactive; TDP1 cell CPT: inactive; RORg inh: inactive; TDP1 inh: inactive; Gal4-VP16 FLuc: inactive

What do the screens show for `CCc1cccc(NC(=O)Cn2c(-c3ccc(F)cc3)cc(C(C)=O)c2C)c1`?
DT40 TDP1 no CPT: 16µM; TDP1 cell CPT: 13µM; TDP1 inh: inactive

Results for Cc1cccc(C)c1C(O)c1ncc(-c2cccc(F)c2)[nH]1 (configuration not stated) ?
DT40 TDP1 no CPT: inactive; TDP1 cell CPT: inactive

How did Oc1ccc(-c2sc(Nc3ccccc3)n[n+]2-c2ccc(F)cc2)cc1 do in these assays?
DT40 TDP1 no CPT: inactive; TDP1 cell CPT: inactive; RORg inh: inactive; Gal4-VP16 FLuc: inactive

Results for Cc1cc(C)nc(NC2=NC3CCCCC3N2)n1 (configuration not stated) ?
DT40 TDP1 no CPT: inconclusive; TDP1 cell CPT: 21µM; RORg inh: inactive; TDP1 inh: inactive; Gal4-VP16 FLuc: inactive

What do the screens show for `CCOC(=O)/C=C/c1ccc2oc3ccccc3c(=O)c2c1`?
DT40 TDP1 no CPT: inconclusive; TDP1 cell CPT: inconclusive; RORg inh: inactive; Gal4-VP16 FLuc: inactive

Results for COCOCCn1cc(CN2CCS(=O)(=O)N(Cc3ccc(-c4ccc(OC)c(OC)c4)cc3)C(CC(C)C)C2=O)nn1 (configuration not stated) ?
DT40 TDP1 no CPT: 18µM; TDP1 cell CPT: 21µM

How did COc1ccc(OC)c(CNC(=O)C2CCCN(c3ncnc4onc(-c5ccc(F)cc5)c34)C2)c1 (configuration not stated) do in these assays?
DT40 TDP1 no CPT: inactive; TDP1 cell CPT: inactive; TDP1 inh: inactive

Results for COc1ccc(/C=N/NC(=O)c2ccccc2OC)cc1COc1ccccc1[N+](=O)[O-] ?
DT40 TDP1 no CPT: 29.1µM; TDP1 cell CPT: 18.4µM; RORg inh: inconclusive; TDP1 inh: inactive; Gal4-VP16 FLuc: inactive

How did CSCCC(NC(=O)c1ccccc1)C(=O)NCCc1ccc2c(c1)OCCO2 (configuration not stated) do in these assays?
DT40 TDP1 no CPT: inactive; TDP1 cell CPT: inactive; TDP1 inh: inactive

Results for OCCOCCn1c(C(CO)Nc2nc(-c3ccc(Cl)cc3)cs2)nc2ccccc21 (configuration not stated) ?
DT40 TDP1 no CPT: 18µM; TDP1 cell CPT: 29µM

What do the screens show for `Cc1cccc(-n2c(=O)c3c4c(sc3n3c(=S)[nH]nc23)CCC4)c1`?
DT40 TDP1 no CPT: inactive; TDP1 cell CPT: inactive; RORg inh: inconclusive; TDP1 inh: inactive; Gal4-VP16 FLuc: inconclusive

What do the screens show for `CCOc1ccc(NC(=O)CC2C(=O)N(CC)C(=S)N2CCN2CCOCC2)cc1` (configuration not stated)?
DT40 TDP1 no CPT: inconclusive; TDP1 cell CPT: inconclusive; RORg inh: inconclusive; TDP1 inh: inactive; Gal4-VP16 FLuc: inactive

How did COC(=O)[C@@]12C[C@@H](CC(=O)NCc3cccs3)C(=O)N(Cc3ccco3)C1=CCC(C)(C)C2 do in these assays?
DT40 TDP1 no CPT: 18µM; TDP1 cell CPT: inconclusive

How did NS(=O)(=O)c1ccc(CNC(=O)C2CCCCC2)cc1 do in these assays?
DT40 TDP1 no CPT: inactive; TDP1 cell CPT: inactive; RORg inh: inactive[0.365 µM]; TDP1 inh: inactive

What do the screens show for `CCc1ccccc1N1CC(c2nc3ccccc3n2CCCOc2ccc(Cl)cc2)CC1=O` (configuration not stated)?
DT40 TDP1 no CPT: inactive; TDP1 cell CPT: inactive; TDP1 inh: inactive

Results for Cc1noc(C)c1NC(=O)N(C)C[C@@H]1OCc2cnnn2CCCC(=O)N([C@@H](C)CO)C[C@@H]1C ?
DT40 TDP1 no CPT: inactive; TDP1 cell CPT: inactive
